The nature of assay [1]: qHTS assay to identify small molecule antagonists of the estrogen receptor alpha (ER-alpha) signaling pathway using the BG1 cell line in the presence of 0.1 nM 17-beta-estradiol - cell viability counter screen (AID 1259241). Further: nearly all actives have a fitted effect of over 40% in size. Further: potency means the concentration at half of the fitted maximal effect. Put shortly:
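Cytotoxicity counter-screen: live-cell protease activity measured by fluorescence (30 min reagent step) in the same wells. Cells were VM7Luc4E2 with endogenous ER-alpha and ERE-driven luciferase, treated 22 hr at 37C alongside 0.1 nM 17beta-estradiol final.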
A general note: Quantitative high-throughput screening tests each substance at several concentrations.

A short description of assay [2]: qHTS assay to identify small molecule antagonists of the androgen receptor (AR) signaling pathway using the MDA cell line in the presence of 0.5 nM R1881 - cell viability counter screen (AID 1259242). Further: nearly all actives have a fitted effect of over 45% in size. Further: potency means the concentration at half of the fitted maximal effect. The method, boiled down:
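MDA-kb2 cells (human breast carcinoma, stably carrying MMTV-luciferase reporter) were exposed to compounds with 0.5 nM R1881 (final) for 16 hr at 37C, 0% CO2; viability then read as live-cell protease fluorescence (CellTiter-Fluor, 30 min) in the same wells.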

In assay [3] the target is Androgen receptor (Homo sapiens) (UniProt P10275). The experiment in a line: qHTS assay to identify small molecule antagonists of the androgen receptor (AR) signaling pathway using the MDA cell line in the presence of 0.5 nM R1881 (AID 1259243). Further: nearly all actives have a fitted effect of over 50% in size. Further: potency means the concentration at half of the fitted maximal effect. Put shortly: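 MDA-kb2 human breast carcinoma cells carrying an MMTV-luciferase reporter (AR- and GR-responsive) were plated, rested 5 hr at 37C, dosed with compounds, then stimulated with 0.5 nM R1881 (final) for 16 hr; luminescence was read after ONE-Glo.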
Androgen receptor (Homo sapiens), sequence (P10275 whole entry, looked up): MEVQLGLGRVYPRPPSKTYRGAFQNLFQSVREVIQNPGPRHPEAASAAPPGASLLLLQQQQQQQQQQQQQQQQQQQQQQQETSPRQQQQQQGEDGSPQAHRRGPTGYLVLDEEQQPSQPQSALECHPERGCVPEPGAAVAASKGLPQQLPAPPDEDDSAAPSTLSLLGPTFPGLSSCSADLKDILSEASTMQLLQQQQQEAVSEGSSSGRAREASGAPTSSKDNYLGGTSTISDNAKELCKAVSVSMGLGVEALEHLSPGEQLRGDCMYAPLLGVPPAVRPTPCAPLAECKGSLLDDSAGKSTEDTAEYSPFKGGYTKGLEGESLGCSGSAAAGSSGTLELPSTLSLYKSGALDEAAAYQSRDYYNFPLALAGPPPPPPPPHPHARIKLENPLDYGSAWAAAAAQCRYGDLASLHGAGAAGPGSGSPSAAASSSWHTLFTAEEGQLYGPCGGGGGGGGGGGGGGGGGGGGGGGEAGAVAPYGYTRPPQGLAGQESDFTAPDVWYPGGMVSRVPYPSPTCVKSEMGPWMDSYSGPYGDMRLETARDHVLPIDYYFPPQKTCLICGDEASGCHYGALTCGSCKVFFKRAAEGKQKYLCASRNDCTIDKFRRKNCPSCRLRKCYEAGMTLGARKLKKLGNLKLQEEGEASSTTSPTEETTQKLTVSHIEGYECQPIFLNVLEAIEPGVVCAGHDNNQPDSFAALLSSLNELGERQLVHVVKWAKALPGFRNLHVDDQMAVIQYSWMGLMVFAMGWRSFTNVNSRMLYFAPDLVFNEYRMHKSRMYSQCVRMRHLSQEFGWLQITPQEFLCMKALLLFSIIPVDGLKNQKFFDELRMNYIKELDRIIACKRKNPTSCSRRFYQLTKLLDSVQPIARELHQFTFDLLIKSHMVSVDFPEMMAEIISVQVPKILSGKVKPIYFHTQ

Assay [4] has as its target Estrogen receptor (Homo sapiens) (UniProt P03372). The experiment in a line: qHTS assay to identify small molecule antagonists of the estrogen receptor alpha (ER-alpha) signaling pathway using the BG1 cell line in the presence of 0.1 nM 17-beta-estradiol (AID 1259244). Further: nearly all actives have a fitted effect of over 50% in size. Further: potency means the concentration at half of the fitted maximal effect. Put shortly:
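VM7Luc4E2 cells (endogenous full-length ER-alpha, stable 4xERE-luciferase) were grown 5 days in phenol red-free medium with charcoal-stripped FBS, then exposed 22 h at 37C to compounds plus 0.1 nM (final) 17beta-estradiol; ONE-Glo luminescence read-out.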

The nature of assay [5]: qHTS assay to identify small molecule HDAC inhibitors (AID 1259364). Further: nearly all actives have a fitted effect of over 45% in size. Further: potency means the concentration at half of the fitted maximal effect. On activity change, negative = inhibition: top concentration of the series differs between compounds. The method, boiled down: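 Wild-type HCT-116 cells were plated overnight, exposed to compounds for 2 h at 37 °C, then given HDAC-Glo class I/II luminogenic reagent for 30 min at room temperature before luminescence was read.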
Assay [6] is described as follows: qHTS assay to identify small molecule HDAC inhibitors - cell viability counter screen (AID 1259365). Further: nearly all actives have a fitted effect of over 50% in size. Further: potency means the concentration at half of the fitted maximal effect. On activity change, negative = cytotoxicity: series mostly up to about 92 µM. The method, boiled down:
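CellTiter-Glo luminescence (30 min, room temperature) reported viability after a 2 h compound exposure at 37 C. Cells: wild-type HCT-116, 1,500 per well, seeded the night before.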

Assay [7] can be described thus: qHTS assay to identify small molecule agonists of the sonic hedgehog signaling (Shh) pathway - cell viability counter screen (AID 1259366). Further: nearly all actives have a fitted effect of over 50% in size. Further: potency means the concentration at half of the fitted maximal effect. Put shortly: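 Cytotoxicity counter screen: CellTiter-Fluor reagent added after 23 h compound exposure, then 1 h at 37C and fluorescence read. Cells were 3T3 Gli1-Luc, seeded 2,000 per well and dosed 4 h post-plating.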
The nature of assay [8]: qHTS assay to identify small molecule antagonists of the sonic hedgehog signaling (Shh) pathway - cell viability counter screen (AID 1259367). Further: nearly all actives have a fitted effect of over 55% in size. Further: potency means the concentration at half of the fitted maximal effect. Put shortly:
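NIH/3T3-derived Gli1-Luc reporter cells, 2,000/well, plated 4 hr before compound addition, then stimulated with conditioned medium for 24 hr at 37C. Viability measured in the same wells by CellTiter-Fluor fluorescence, reagent added at 23 hr for 1 hr.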

Assay [9] in a line: qHTS assay to identify small molecule agonists of the sonic hedgehog signaling (Shh) pathway (AID 1259368; calls by dose curve; further: series mostly up to about 92 µM; nearly all actives have a fitted effect of over 15% in size). Put shortly: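 NIH/3T3-derived 3T3Gli1-Luc cells carrying a stably integrated Gli1 response element–firefly luciferase reporter were plated, left 4 hr at 37 C, then given compounds in DMSO for 24 hr. Luminescence was read 30 min after adding luciferase reagent.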
Assay [10] is described as follows: qHTS assay to identify small molecule phospholipidosis (PLD) inducers (AID 1259344; active means well fitted curve in the direction sought with a large enough effect; an effect the other way counts as inactive or inconclusive). The method, boiled down:
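HepG2 cells, 900/well, treated with compound plus LipidTOX Red for 24 h at 37 C; amiodarone positive and DMSO negative controls. Fixed with paraformaldehyde/Hoechst, then high-content imaging scored LipidTOX pit count and integrated intensity per well and per cell.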

“And” between values parts separate entries of the source, which are not always exact repeats. Equal entries are not always repeated. Values without a mark were called inactive. Records with an inconclusive call do not appear. The source made the active and inactive calls. Unless noted, the call rests on the fitted dose curve; in most records, active means well fitted curve in the direction sought with a large enough effect in the repeat runs; inconclusive means weak or mixed curves; inactive means no such curve, though single readings can be large; an effect the other way counts as inactive or inconclusive.
On the % scale 0 is the no-effect control and ±100 the full control effect.

Estrogen receptor (Homo sapiens), sequence (P03372 whole entry, looked up): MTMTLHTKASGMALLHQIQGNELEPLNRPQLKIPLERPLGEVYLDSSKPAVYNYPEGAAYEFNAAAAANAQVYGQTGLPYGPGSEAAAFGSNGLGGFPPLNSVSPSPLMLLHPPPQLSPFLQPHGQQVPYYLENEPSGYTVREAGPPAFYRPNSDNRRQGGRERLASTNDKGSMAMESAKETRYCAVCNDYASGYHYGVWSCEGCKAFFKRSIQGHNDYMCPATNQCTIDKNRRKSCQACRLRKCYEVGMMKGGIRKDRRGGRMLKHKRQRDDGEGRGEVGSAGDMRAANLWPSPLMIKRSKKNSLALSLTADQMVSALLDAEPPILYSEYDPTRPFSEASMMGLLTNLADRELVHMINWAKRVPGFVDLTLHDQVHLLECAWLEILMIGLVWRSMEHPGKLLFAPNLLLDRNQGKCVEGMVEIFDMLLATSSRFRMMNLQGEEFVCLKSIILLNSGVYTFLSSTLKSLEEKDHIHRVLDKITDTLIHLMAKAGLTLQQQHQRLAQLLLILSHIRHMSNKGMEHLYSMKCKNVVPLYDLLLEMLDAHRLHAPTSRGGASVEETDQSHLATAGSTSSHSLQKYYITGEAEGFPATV

In the case of `N#Cc1sc2c(=O)c3ccccc3c(=O)c=2sc1C#N`, the Potency is 5450 nM (active) in [1]; 13700 nM (active) in [2]; 4.86 µM (active) in assay [3]; 2430 nM (active) in assay [4]; 27300 nM (active) in assay [5]; 30600 nM (active) in assay [6]. In addition, the Potency in assay [7] was 8630 nM (active); in [8], 9.69 µM (active). Besides, the Potency entry in [9] is “inactive”.

In the case of `CCCCCCC[CH2][Sn]([Cl])([Cl])[CH2]CCCCCCC`, the Potency entry in assay [1], in assay [2], in assay [4], in [5], in assay [6] and in [7] was “inactive” each time. In addition, the Potency result in assay [8] was “inactive”.

Regarding `O=S1OCC2C(CO1)C1(Cl)C(Cl)=C(Cl)C2(Cl)C1(Cl)Cl` (stereo not drawn), the Potency result in assay [1], in assay [2], in assay [4], in assay [5], in assay [6] and in assay [9] was “inactive” each time. Moreover, the Potency in assay [3] is 48.6 µM (active) and 54.4 µM (active); in assay [8] it was 48.5 µM (active).

On to `ClC1=C(Cl)[C@]2(Cl)[C@@H]3[C@H]4C[C@H]([C@@H]5O[C@H]45)[C@@H]3[C@@]1(Cl)C2(Cl)Cl`, for which the Potency result in assay [1], in assay [2], in assay [4], in assay [5], in assay [6] and in [9] was “inactive” in each case. For the same compound, the result in assay [10] was inactive. Also, the Potency in [8] is 68.5 µM (active).

On to `Cc1ccc(C)c2ccccc12`, for which the Potency entry in assay [1], in assay [2], in assay [3], in assay [5], in [6] and in assay [7] was “inactive” in each case. The Potency entry in assay [8] and in assay [9] was “inactive” throughout.

On to `CCCCCCCc1ccc(O)cc1`, for which the Potency result in [1], in [2], in assay [5], in [7] and in assay [9] was “inactive” in each case. The Potency in assay [3] was 27.3 µM (active).

As to `C=CC(=O)[O][Sn]([CH2]CCC)([CH2]CCC)[CH2]CCC`, the Potency in assay [1] is 27300 nM (active); in [2], 1090 nM (active); in [3] it was 0.545 µM (active); in assay [4], 1720 nM (active); in [6] it was 19300 nM (active); in [7], 243 nM (active). Moreover, in assay [8], the Potency is 1.09 µM (active). Also, the Potency entry in assay [5] and in [9] was “inactive” each time.

In the case of `CCC[CH2][Sn]([CH2]CCC)([CH2]CCC)[O][Sn]([CH2]CCC)([CH2]CCC)[CH2]CCC`, the activity change, negative = cytotoxicity in [1] is -23.5% [at 8.39 µM]. Besides, the Potency in assay [2] is 533 nM (active); in assay [3], 0.189 µM (active); in [4] it was 377 nM (active); in assay [7], 212 nM (active); in assay [8] it was 0.377 µM (active). The activity change, negative = inhibition in assay [5] was 2.24% [at 8.39 µM]. In assay [9], the activity change is -10.2% [at 8.39 µM, hits give high values].

For the compound `Cc1ccc([N+](=O)[O-])[c]2c1[O][Hg]2`, the Potency was 9440 nM (active) in [1]; 6680 nM (active) in [2]; 2.37 µM (active) in assay [3]; 7500 nM (active) in assay [4]; 29800 nM (active) in [6]; 2660 nM (active) in assay [7]. For the same compound, the Potency in assay [8] is 3.35 µM (active). Besides, the Potency result in assay [9] was “inactive”.

`CCCCC/C=C\C/C=C\C/C=C\C/C=C\CCCC(=O)NCC(=O)O`: the Potency entry in [1], in assay [2], in assay [4], in assay [5], in assay [6] and in [7] was “inactive” in each case. In addition, the Potency entry in assay [8] and in [9] was “inactive” in each case. The PLD induction in assay [10] was 0.136% [at 3.15 µM].

As to `[O]=[Cr](=[O])([OH])[O][Cr](=[O])(=[O])[OH]`, the Potency entry in [1], in assay [2], in assay [5], in assay [6] and in assay [9] was “inactive” throughout. The Potency is 30.9 µM (active) and 54.4 µM (active) in assay [3]; 30.9 µM (active) and 30.6 µM (active) in [7]; 21.9 µM (active) and 30.6 µM (active) in [8]. For the same compound, in [10], the outcome was inactive.

In the case of `CC(C)NCC(O)c1ccccc1Cl` (stereo not drawn), the Potency entry in assay [1], in [2], in [3], in [4], in assay [5] and in assay [6] was “inactive” in each case. Besides, the Potency result in assay [7], in [8] and in assay [9] was “inactive” each time. The compound was classed as inactive in [10].

Turning to `CCOP(=S)(OCC)Oc1cc(C)nc(N(CC)CC)n1`, the Potency entry in [1], in assay [2], in [5], in assay [6], in assay [7] and in assay [8] was “inactive” each time. Further, the Potency entry in [9] is “inactive”. In assay [3], the Potency is 34.4 µM (active).

As for `ClC(Cl)C(Cl)(Cl)Cl`, the Potency result in assay [1], in assay [2], in [4], in assay [5], in assay [6] and in [7] was “inactive” throughout. Also, the Potency entry in [8] and in assay [9] was “inactive” each time.

Turning to `CSC(C)(C)/C=N/O`, the Potency entry in assay [1], in assay [2], in [4], in assay [5], in assay [7] and in assay [8] was “inactive” in each case. Further, the Potency entry in assay [9] was “inactive”.

As for `CN1[C@@H]2CC[C@H]1CC(O)C2` (stereo partly drawn), the Potency result in assay [1], in assay [2], in assay [4], in assay [5], in assay [6] and in [7] was “inactive” each time. The Potency result in assay [8] and in assay [9] was “inactive” in each case.

`C=CC(=C)C`: the Potency result in [1], in assay [2], in assay [4], in assay [5], in assay [6] and in [7] was “inactive” each time. Also, the Potency entry in assay [8] and in assay [9] was “inactive” throughout.

For the compound `N#Cc1c[nH]cc1-c1cccc2c1OC(F)(F)O2`, the Potency entry in [1], in [2], in assay [5], in assay [6], in [7] and in assay [8] was “inactive” throughout. In addition, the Potency result in assay [9] was “inactive”. Besides, the Potency in [4] was 24300 nM (active).

As to `O=[N+]([O-])c1ccc(Cl)c(Cl)c1Cl`, the Potency result in [1], in assay [2], in assay [4], in [5], in assay [6] and in [7] was “inactive” each time. In addition, the Potency entry in [8] and in assay [9] was “inactive” each time.

In the case of `CC[N+]1(CC)CCC(OC(=O)C(O)(c2ccccc2)c2ccccc2)C1` (stereo not drawn), the Potency result in assay [1], in assay [2], in assay [4], in [5], in assay [6] and in assay [7] was “inactive” throughout. Moreover, the Potency entry in [8] and in assay [9] was “inactive” each time.

Take `COc1cnc(OC)n2nc(NS(=O)(=O)c3c(OCC(F)F)cccc3C(F)(F)F)nc12`: the Potency result in assay [1], in assay [2], in [4], in [5], in assay [6] and in assay [7] was “inactive” each time. Also, the Potency result in [8] and in assay [9] was “inactive” throughout.

Consider `C=C(C)C(=O)[O][Sn]([CH2]CCC)([CH2]CCC)[CH2]CCC`, for which the Potency in assay [1] was 770 nM (active); in assay [2], 545 nM (active); in assay [4], 486 nM (active); in assay [6] it was 12200 nM (active); in assay [7] it was 172 nM (active); in assay [8] it was 0.486 µM (active). Further, the Potency result in assay [5] and in assay [9] was “inactive” each time.

Consider `CC1CN1` (stereo not drawn), for which the Potency result in assay [1], in assay [2], in assay [4], in assay [5], in assay [6] and in assay [7] was “inactive” each time. Besides, the Potency result in assay [8] and in assay [9] was “inactive” throughout.

Take `CC(=O)[O][Sn]([c]1ccccc1)([c]1ccccc1)[c]1ccccc1`: the Potency in [1] is 545 nM (active); in [2], 306 nM (active); in [7], 54.5 nM (active); in assay [8], 0.109 µM (active). Besides, the Potency result in assay [4], in [5] and in [9] was “inactive” throughout.

The values above are taken from PubChem BioAssay (Tox21).
